# TIM10 inh: growth inhibitors of isogenic TIM10 control yeast, primary screen, counter-screen for tim10-1 yeast inhibitor project, luminescence, uHTS. S. cerevisiae TIM10 strain growth, BacTiter-Glo luminescence, 24 h. inhibition, % at 10 µM. hit rate 1.4% among 330,000. AID 463195, 2010;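 active = inhibition of 40% or more at the single tested concentration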;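 note: wild-type TIM10 isogenic control strain grown at permissive 25 °C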
# tim23-1 inh: growth inhibitors of tim23-1 mutant yeast, primary screen, luminescence, uHTS; S. cerevisiae tim23-1 growth, BacTiter-Glo luminescence, 24 h; inhibition, % at 20 µM; hit rate 1.3% among 330,000;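 active = growth inhibition of the mutant yeast at or above 50%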;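 note: temperature-sensitive mutant grown at 25 °C; plate controls were DMSO-treated mutant yeast for no effect and medium wells lacking yeast for full effect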
# tim10-1 inh: growth inhibitors of tim10-1 mutant yeast, primary screen, luminescence, uHTS | S. cerevisiae tim10-1 ts strain growth, BacTiter-Glo, 24 h | inhibition, % at 20 µM | hit rate 2.2% among 330,000 | AID 463190, 2010;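 active = inhibition of at least 40%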;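 note: mutant grown at 25 °C; 0% = DMSO wells with yeast and 100% = wells holding no yeast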
# SKKanGAS inh: S. pyogenes SKKanGAS growth inhibitors in kanamycin, primary screen, streptokinase expression inhibitor project, SKKanGAS strain, BacTiter-Glo luminescence; 6 h; inhibition, % at 7.5 µM; hit rate 1.3% among 300,000; AID 1662, 2009;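 active = mean replicate score, as percent of positive control median, at least 50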;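 note: strain carries kanamycin resistance gene driven by streptokinase promoter and grows in 40 µg/ml kanamycin; loss of luminescence reflects streptokinase promoter inhibition or plain growth inhibition; 0% = median of DMSO wells and 100% = positive control at its reference dose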
# NLRP3 yeast inh: NALP3 inflammasome inhibitors in reconstituted yeast, primary screen, luminescence, uHTS; inhibition, % at 10 µM; hit rate 0.39% among 330,000; Yeast reconstituted NLRP3/ASC/caspase-1, beta-gal luminescence, 24 h; AID 2825, 2010;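 active = inhibition of 50% or more; inactive = inhibition below 50%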;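 note: plate controls were induced DMSO wells for no effect and uninduced yeast grown without galactose for full effect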
# PfHsp90 yeast 2: growth inhibition of PfHsp90-expressing yeast, primary screen, antimalarial PfHsp90 inhibitor project, S. cerevisiae, BacTiter-Glo luminescence, single point, set 2; BacTiter-Glo ATP, 48 h; yeast lacking PDR1 and PDR3 efflux regulators; inhibition, % at 9.4 µM; hit rate 0.32% among 310,000; AID 504621, 2011;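 active = every replicate shows inhibition above about 80%, whatever the replicate mean, limit read from the data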;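 note: 0% = DMSO neutral controls and 100% = 20 µM radicicol positive controls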
# NALP3 yeast conf: NALP3 inhibitors retested in yeast, confirmation, luminescence, single concentration; shares compounds with NLRP3 yeast inh; yeast expressing human NALP3; hit rate 81% among 1,300; inhibition, % at 10 µM; in the data active = inhibition above about 48%
# Casp1-ASC yeast: CASP1-PYCARD signaling inhibition in yeast, confirmatory test, counterassay for NLRP3 inhibitor program, one-dose. yeast expressing Caspase-1-ASC, luminescence counter screen. inhibition, % at 10 µM. shares compounds with NLRP3 yeast inh. hit rate 66% among 1,000
# NALP3 retest: NALP3 inhibitors in yeast, repeat test, confirmation, luminescence, single concentration, retest. shares compounds with NLRP3 yeast inh. yeast expressing human NALP3, luminescence read-out. inhibition, % at 10 µM. hit rate 53% among 1,000
# * hit, by the source's call; x = no result given. Compounds with a hit are over-represented: about 4.6% of the library has one in this group of screens. Cut-off read from the data, not from the text of the source, unless noted: active = inhibition above about 50%; inactive = the rest.
SMILES,TIM10 inh,tim23-1 inh,tim10-1 inh,SKKanGAS inh,NLRP3 yeast inh,PfHsp90 yeast 2,NALP3 yeast conf,Casp1-ASC yeast,NALP3 retest
Cc1cc(N2C(=O)C(O)=C(C(=O)c3ccc(C)o3)C2c2ccc([N+](=O)[O-])cc2)no1 (configuration not stated),5,9,25,-2,19,-9,x,x,x
Cc1ccc(CN2CC(C(=O)Nc3ncccc3C)CC2=O)cc1 (configuration not stated),-9,-22,-18,-5,6,-9,x,x,x
O=c1oc2ccccc2cc1-c1ccc(O)cc1,8,31,-7,-7,52*,-5,49,x,x
CCOC(=O)Cc1csc(NC(=O)c2cccc(Cl)c2)n1,-13,20,-35,-2,64*,x,60*,68*,54*
Cc1ccccc1C(=O)Nc1nnc(SC(C)C)s1,22,36,-1,15,51*,-11,38,71*,63*
Cc1cccc(C)c1NC(=O)C(C)N (configuration not stated),-3,5,3,17,55*,x,59*,40,43
NC(CCCCCP(=O)(c1ccccc1)c1ccccc1)C(=O)O (configuration not stated),-5,-15,-6,-9,6,x,x,x,x
O=C(O)c1ccc(NC(=S)NC(=O)c2cncc(Br)c2)cc1,8,14,11,1,22,17,x,x,x
O=C(NC1CC1)c1c(O)c2ccccc2[nH]c1=O,14,33,-23,-2,69*,29,75*,40,46
CC(=O)N(c1ccccc1C)C1CCCC1,-1,7,22,-5,-45,-1,x,x,x
O=C(NNC(=O)c1ccc(Oc2ccc(C3SCCS3)cc2)o1)c1ccc(Cl)cc1,-5,1,0,7,53*,3,34,x,x
Cc1cccc(OCCCSc2nc3ccc(C)cc3[nH]2)c1,4,-18,-29,-8,50*,-3,53*,54*,42
O=c1c(NCCc2ccc(Cl)cc2)c(-c2ccccc2)c1=O,12,17,-6,2,5,-2,x,x,x
COc1ccc(Cl)cc1C(=O)Nc1nc2ccccc2[nH]1,22,31,-23,12,72*,25,78*,77*,72*
CC(/C=C/c1ccc2c(c1)OCO2)=N/NC(=O)c1ccncc1,5,7,-5,-5,-1,-11,x,x,x
CC(C)C(NC(=O)c1ccccc1NC(=O)c1ccccc1)C(=O)NNC(=O)c1ccncc1 (configuration not stated),-4,9,0,0,9,10,x,x,x
Cc1ccc(NC(=O)C2CCCO2)cc1[N+](=O)[O-] (configuration not stated),0,8,7,-2,3,7,x,x,x
CCCCCCCCCCCCOC(=O)C[N+](C)(C)C,-41,19,30,113*,54*,x,46,59*,52*
CCOC(=O)Nc1ccc(S(=O)(=O)NC2CCCCC2)cc1,-2,7,-5,-5,57*,8,68*,x,x
CN1CCN(CCCNC(=O)c2ccc(/C=C3\Sc4ccccc4N(Cc4ccc(F)cc4)C3=O)cc2)CC1,x,x,x,15,x,10,x,x,x
CCOc1ccc(-c2nc(N)ncc2-c2ccc(OC)cc2)c(O)c1,7,23,-9,-5,31,-36,x,x,x
COc1ccccc1NC(=O)Nc1ccc(C)cn1,-16,25,0,-5,61*,-8,76*,68*,65*
Cc1snc(SCc2ccc(Cl)cc2)c1C#N,5,1,-5,15,52*,9,49*,63*,25
O=C(Nc1ccc(F)cc1)C1(S(=O)(=O)c2ccc(Cl)cc2)CC1,-12,28,21,-4,55*,4,75*,48,42
CN(CC(=O)N1CCc2ccccc2C1)c1ccccc1,2,12,-5,x,55*,-3,43,45,55*

# Compound activity: PubChem, several laboratories
